High-throughput results: PubChem BioAssay, several laboratories
PfM18AAP inh = PfM18AAP inhibitors, malaria aminopeptidase, primary screen, biochemical, QFRET, recombinant enzyme | H-Glu-NHMec fluorogenic cleavage | inhibition, % at 7.35 µM | 290,000 compounds, 1.2% hits;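 active = inhibition above the campaign mean inhibition over all tested compounds plus 3 SD, cut at about 28% in these data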;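 note: 0% = plate median of test compound wells and 100% = 2 mM ZnCl2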
ALR H2O2 inh = inhibitors of human ALR sulfhydryl oxidase, primary screen, biochemical, H2O2 detection, HRP-luminol luminescence, single point; FAD-linked sulfhydryl oxidase ALR (Homo sapiens), P55789; purified ALR, DTT oxidation; inhibition, % (no concentration beside the values); 290,000 compounds, 3.8% hits; AID 485317, 2010;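 active = mean replicate inhibition above about 79%, with every replicate also reaching it, limit read from the data; inconclusive = only one of the two criteria met; inactive = mean below limit and not every replicate reaching it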
Target sequence (P55789 whole entry, looked up): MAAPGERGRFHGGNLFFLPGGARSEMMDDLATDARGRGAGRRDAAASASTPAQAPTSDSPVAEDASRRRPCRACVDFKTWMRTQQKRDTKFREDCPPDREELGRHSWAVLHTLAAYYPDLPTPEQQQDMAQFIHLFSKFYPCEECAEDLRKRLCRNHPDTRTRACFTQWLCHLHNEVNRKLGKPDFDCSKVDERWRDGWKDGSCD
HIF act = HIF pathway transcriptional activators, primary screen, cell-based, U2OS HRE-luciferase, luminescence; U2OS HRE-luciferase reporter; normalized: DMSO 0%, desferrioxamine 100%; activation, % at 7.5 µM (by protocol); 300,000 compounds, 0.32% hits; AID 1910, 2009;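 active = mean activation of at least 10% of the iron chelator positive control signal, with at least half of replicates also reaching 10%; inconclusive = mean and replicate majority disagree about reaching 10%; inactive = mean and most replicates under 10%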
SUMO Mot1 rescue = yeast Mot1-301 growth rescue at high temperature, primary screen, SUMOylation pathway inhibitor project, S. cerevisiae, ATP luminescence, 38.5C | S. cerevisiae Mot1-301 growth rescue; percent above DMSO median, 100 means doubled | growth rescue, % at 18.8 µM | 320,000 compounds, 1% hits | AID 2716, 2010;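 active = every valid replicate shows activation above 250% relative to neutral control wells; inactive = the rest, any valid replicate at or below 250%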;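 note: OY570 slx delta 5 strain wells were the positive control but not used for scaling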
The depositor's hits bear a star; u = inconclusive; x = not tested or not shown. The list is not random: actives were taken first. Their share in the collection is about 5.3%.

SMILES | PfM18AAP inh | ALR H2O2 inh | HIF act | SUMO Mot1 rescue
CS(=O)(=O)c1ccc2nc(NC(=O)CN3CCN(Cc4ccccc4)CC3)sc2c1 | 2 | -4 | -1 | -5
Cc1ccc(Nc2nc(N)nc(CCl)n2)c(C)c1 | -6 | 14 | 1 | -4
O=C(NCCCN1CCOCC1)c1cc2c(s1)CSC2 | 2 | 99* | 0 | 6
O=C(CCS(=O)(=O)Cc1ccccc1)N1CCN(c2ccccc2)CC1 | 10 | 99* | 0 | 1
O=C(c1ccc2ccccc2n1)N1CCN(c2ccccc2O)CC1 | 19 | 98* | 0 | 0
O=C(NCC(c1cccnc1)N1CCN(c2ccccc2)CC1)c1ccco1 (configuration not stated) | 0 | 99* | 0 | 9
CCOC(=O)c1c(-c2ccc(F)cc2)csc1NC(=O)c1c(-c2ccccc2)noc1C | 1 | -11 | 0 | 719*
Nc1cccc(-c2csc(-n3ncc(C(=O)O)c3C(F)(F)F)n2)c1 | -9 | 99* | -1 | 4
CCN(CCNC(=O)C1CCCN(S(=O)(=O)CC)C1)c1ccccc1 (configuration not stated) | 20 | 99* | 0 | -14
O=C1CCCN1CCCNC(=S)Nc1ccccc1 | -6 | 1 | 0 | 36
CCOc1cc(/C=N/NC(=O)N/N=C/c2ccc(O)c(OCC)c2)ccc1O | x | 99* | 6 | 7
CCOC(=O)C1CCCN(C(=O)c2ccc(S(=O)(=O)Nc3ccccc3OC)cc2)C1 (configuration not stated) | x | -8 | x | -4
Cc1c(Cc2ccccc2)c(=O)oc2c(C)c(OC(C)C(=O)N[C@@H](Cc3ccccc3)C(=O)O)ccc12 (some centres not stated) | -1 | 97* | 0 | -10
CNc1c(-n2cc(C(=O)OC)c(C(=O)OC)c2C(=O)OC)c(=O)n(C)c(=O)n1C | -6 | -29 | -14 | 10
Cc1ccc(NCc2nnc(SCC(=O)Nc3cccc(O)c3)n2CC2CCCO2)c(C)c1 (configuration not stated) | 18 | 4 | 0 | 60
CCOC(=O)/C(=N\Nc1ccc(Br)cc1)N1CC(C)OC(C)C1 (configuration not stated) | 8 | 100* | 0 | 428*
COc1ccc(CCC(C)Nc2cccc(C)c2)cc1 (configuration not stated) | 8 | 99* | -1 | 36
COc1ccc(C(=O)NC(=S)NNC(=O)c2ccncc2)cc1Br | x | 99* | x | -7
Cc1ccc(S(=O)(=O)Nc2cc(=O)[nH]c(SCC(=O)Nc3cccc(C(F)(F)F)c3)n2)cc1 | -3 | x | 1 | x
CC(OC(=O)CNS(=O)(=O)c1ccc(C#N)cc1)C(=O)Nc1cccc(C#N)c1 (configuration not stated) | x | 4 | 0 | -1
Cc1c(C#N)c(NC(=O)CCl)n(Cc2ccccc2)c1C | 11 | 96* | -2 | -28
COc1ccc(NC2CCCCC2NS(=O)(=O)c2ccc(C)cc2)cc1 (configuration not stated) | 7 | 87* | 0 | 10
COc1ccc(N2CCN(C(CNC(=O)C(=O)NCCCn3ccnc3)c3cccnc3)CC2)cc1 (configuration not stated) | 3 | 90* | 0 | -7
CN(C)CC(C)(C)CN=Cc1c(O)[nH]c2ccccc12 | 4 | 99* | 0 | 213
C[n+]1c(/C=C/c2ccc(O)cc2)ccc2ccccc21 | 3 | 99* | 2 | -16
SMILES | PfM18AAP inh | ALR H2O2 inh | HIF act | SUMO Mot1 rescue
CN(C)Cc1c(O)ccc2[nH]cnc12 | 0 | -2 | 0 | 322
CCN(CCNC(=O)C1CCN(c2nnc(-n3cccc3)s2)CC1)c1ccccc1 | 5 | 73 | 0 | -30
O=C(O)CSc1nnc(SCc2cccc3ccccc23)s1 | 3 | 98* | 0 | 6
O=C(NC1CCCC1)C1CC(=O)N(c2ccccc2)C1 (configuration not stated) | -2 | -8 | -8 | 356*
COc1ccccc1/C=C/C(=O)NC(=S)Nc1ccccn1 | 2 | -2 | 3 | -19
Cc1cc(C)cc(Cn2ncc(Cl)c(Cl)c2=O)c1 | -17 | 96* | -6 | -37
Cc1[nH]c(C)c(S(=O)(=O)N2CCCCC2)c1C(=O)N1CCCCC1 | 0 | -3 | 0 | -9
Cc1[nH]n(-c2ccccc2)c(=O)c1/C=N/N(C)c1ccccc1 | -14 | 82* | 0 | -5
O=C1C2C3C=CC(CC3)C2C(=O)N1c1ccccc1F (configuration not stated) | 0 | -6 | -4 | -19
COc1ccccc1C(=O)C1CCCN(C(=O)CCc2ccccn2)C1 (configuration not stated) | -9 | -20 | 0 | -7
Cc1scc(-c2n[nH]c(=S)n2C(C)c2ccccc2)c1C (configuration not stated) | 12 | 83* | 0 | 18
CC1(C)Cc2[nH]c3ccccc3c2C(C)(C)N1 | -5 | 1 | 1 | 2
CC(C)n1c(O)c(N=NC(=O)Cn2ccc(C(F)(F)F)n2)c2ccccc21 | 2 | x | 0 | 3
COc1cc(C(=O)Nc2cccc(S(=O)(=O)N3CCCC3)c2)cc(OC)c1C | 1 | -1 | 1 | 0
CC(C)c1ccc(CNC(=O)C(=O)NCCCn2ccnc2)cc1 | 1 | 1 | 0 | -6
Cc1cc2n(n1)C(c1ccc3c(c1)OCO3)Nc1c(C)cccc1-2 (configuration not stated) | -9 | 98* | 1 | -4
O=C(Oc1coc(CSc2ncccn2)cc1=O)c1ccco1 | -8 | u | x | 6
CC(C)(C)OC(=O)C[C@H]1C/C=C\C[C@H](CC(=O)N(CCO)Cc2ccccc2)C(=O)N2CCC[C@H]2COC1=O | x | -1 | x | -13
Cc1ccc(CN2CC(C(=O)N3CCN(c4ccccc4O)CC3)CC2=O)cc1 (configuration not stated) | x | 67 | -1 | 3
N#CCC(=O)Nc1ccc(C(=O)Nc2cccnc2)cc1 | -10 | 100* | 0 | -29
COc1ccc(C(=O)/C=C/c2ccc(OCc3ccccc3)cc2)cc1CSCC(=O)O | -7 | 99* | 1 | 0
O=c1oc2cc(Br)ccc2n1CSC1=NCCS1 | 0 | 99* | x | 28
N/C(=N/OC(=O)c1ccccc1Cl)c1ncc([N+](=O)[O-])s1 | 12 | -16 | 2 | -14
CN1c2ccccc2N(C)C1(C)c1cccc2ccccc12 | 2 | 13 | 0 | 6
COc1cccc(C(=O)Nn2cnnc2)c1 | 30* | 1 | 0 | -4
SMILES | PfM18AAP inh | ALR H2O2 inh | HIF act | SUMO Mot1 rescue
Cc1ccc(C)c(N2CCN(C(=O)CCCN3C(=S)NC(C)(C)CC3C)CC2)c1 (configuration not stated) | 5 | 18 | -1 | -11
Cc1cccc(-c2n[nH]c(=S)n2C)c1 | 17 | 5 | 0 | -7
CN(C)S(=O)(=O)c1ccc(NC(=O)CSc2ncnc3ccccc23)cc1 | -1 | x | 0 | 191
Cn1c(SCc2cccc(Br)c2)nnc1-c1ccncc1 | -5 | -6 | 0 | -10
CC(=O)Nc1ccc(S(=O)(=O)Oc2ccccc2N2C(=O)C3C4CCC(C4)C3C2=O)cc1 (configuration not stated) | 0 | 1 | 0 | 0
O=C(Nc1ncnc2sc3c(c12)CCCCC3)c1ccco1 | -10 | 97* | 0 | x
